# Data taken from PubChem BioAssay (EPA / NIEHS).
# Records with an inconclusive call do not appear. Active and inactive are the calls of the source. How the source made its calls, unless noted: active means hit-call score of the fitted dose curve at least 0.9, where 1 is the maximum; inactive means score below 0.9.
# Columns and labels:
# [1] = ATG_NFI_CIS: Attagene CIS-FACTORIAL HepG2 Assay for human Nuclear Factor I (NFI) (AID 2282989); details: HepG2 cis-regulatory reporter, NFI response element transcription; actives raise or lower the signal
# Summary of the method: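 Cells: human liver HepG2, transiently transfected with promoter-regulated reporter transcription units. Exposure 24 h. Detection: fluorescent RT-PCR products separated by capillary electrophoresis, normalised to DMSO negative control.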
# [2] = target: Myc proto-oncogene protein (Homo sapiens) (UniProt P01106); assay: ATG_Myc_CIS: Attagene CIS-FACTORIAL HepG2 Assay for human Myelocytomatosis (Myc) Proto-Oncogene Transcription Factor (AID 2282990); details: HepG2, Attagene cis-reporter transcription factor activity; actives raise or lower the signal
# Sequence of Myc proto-oncogene protein (Homo sapiens) (P01106 whole entry, looked up): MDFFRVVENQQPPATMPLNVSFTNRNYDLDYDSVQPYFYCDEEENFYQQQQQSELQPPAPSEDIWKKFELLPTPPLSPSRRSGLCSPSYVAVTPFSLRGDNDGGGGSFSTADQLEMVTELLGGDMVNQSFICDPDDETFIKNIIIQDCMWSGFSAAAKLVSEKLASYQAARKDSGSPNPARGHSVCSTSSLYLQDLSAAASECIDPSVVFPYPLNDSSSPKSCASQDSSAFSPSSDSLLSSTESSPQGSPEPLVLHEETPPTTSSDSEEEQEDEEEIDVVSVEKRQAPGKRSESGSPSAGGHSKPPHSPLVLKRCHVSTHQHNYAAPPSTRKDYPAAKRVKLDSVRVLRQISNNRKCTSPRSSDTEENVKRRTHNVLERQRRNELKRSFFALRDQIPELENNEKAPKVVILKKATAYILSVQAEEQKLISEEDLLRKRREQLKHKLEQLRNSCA
# Summary of the method: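 Cells of the HepG2 human liver line bear multiple cis-driven reporter transcription units. Reporter mRNA after 24 h exposure is reverse-transcribed, amplified, labelled and resolved by capillary electrophoresis, with gain- or loss-of-signal fitting relative to DMSO.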
# [3] = ATG_NF_kB_CIS: Attagene CIS-FACTORIAL HepG2 Assay for human Nuclear Factor Kappa B (NF-kB) (AID 2282991); details: HepG2 Attagene cis-factorial NF-kB reporter mRNA; actives raise or lower the signal
# Summary of the method: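 HepG2 cells transfected with cis-promoter-driven reporter units, so endogenous transcription factor activity is measured. Reporter mRNA quantified 24 h after dosing by RT-PCR and capillary electrophoresis, with bidirectional fitting against DMSO.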
# [4] = ATG_NRF2_ARE_CIS: Attagene CIS-FACTORIAL HepG2 Assay for human Nuclear Factor Erythroid 2 Related Factor 2 (NFR2) response to Antioxidant Response Elements (ARE) (AID 2282992); details: HepG2 Attagene ARE/NRF2 reporter, transcription factor activity; actives raise or lower the signal;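 on AC50: reporter mRNA level measured by RT-PCR and capillary electrophoresis fluorescence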
# Summary of the method: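 HepG2 cells transiently transfected with multiplexed cis-regulated reporter transcription units measure endogenous transcription factor activity. Reporter mRNA at 24 h is quantified by RT-PCR, fluorescent labelling and capillary electrophoresis, with bidirectional fitting relative to DMSO.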
# [5] = target: Cellular tumor antigen p53 (Homo sapiens) (UniProt P04637); assay: ATG_p53_CIS: Attagene CIS-FACTORIAL HepG2 Assay for human p53 Transcription Factor (AID 2282994); details: HepG2 p53 cis-element reporter, Attagene mRNA; actives raise or lower the signal
# Sequence of Cellular tumor antigen p53 (Homo sapiens) (P04637 whole entry, looked up): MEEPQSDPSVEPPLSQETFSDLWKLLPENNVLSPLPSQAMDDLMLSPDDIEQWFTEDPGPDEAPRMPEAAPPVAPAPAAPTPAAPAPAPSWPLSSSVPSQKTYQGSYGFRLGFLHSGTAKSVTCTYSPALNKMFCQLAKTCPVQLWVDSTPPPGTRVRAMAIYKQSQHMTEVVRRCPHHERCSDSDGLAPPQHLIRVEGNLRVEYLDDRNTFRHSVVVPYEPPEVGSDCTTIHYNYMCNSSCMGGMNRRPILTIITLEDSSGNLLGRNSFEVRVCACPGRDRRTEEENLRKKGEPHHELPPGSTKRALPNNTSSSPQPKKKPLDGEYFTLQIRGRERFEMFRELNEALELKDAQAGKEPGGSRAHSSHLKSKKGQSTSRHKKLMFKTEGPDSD
# Summary of the method: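 HepG2 cells transiently transfected with multiplexed cis-regulated reporter transcription units read endogenous TF activity. After 24 h compound exposure, reporter mRNA was quantified by RT-PCR, fluorescent labelling, HpaI digestion and capillary electrophoresis; bidirectional fits versus DMSO baseline.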
# [6] = target: human Peroxisome Proliferator-activated Receptor alpha (PPARa), PPARA (gene 5465) (UniProt Q07869); assay: ATG_PPARa_TRANS: Attagene TRANS-FACTORIAL HepG2 Assay for human Peroxisome Proliferator-activated Receptor alpha (PPARa) (AID 2283001; active means hit-call score of the fitted dose curve at least 0.9, where 1 is the maximum)
# Sequence of human Peroxisome Proliferator-activated Receptor alpha (PPARa), PPARA (gene 5465) (Q07869 whole entry, looked up, the tested form may be a part): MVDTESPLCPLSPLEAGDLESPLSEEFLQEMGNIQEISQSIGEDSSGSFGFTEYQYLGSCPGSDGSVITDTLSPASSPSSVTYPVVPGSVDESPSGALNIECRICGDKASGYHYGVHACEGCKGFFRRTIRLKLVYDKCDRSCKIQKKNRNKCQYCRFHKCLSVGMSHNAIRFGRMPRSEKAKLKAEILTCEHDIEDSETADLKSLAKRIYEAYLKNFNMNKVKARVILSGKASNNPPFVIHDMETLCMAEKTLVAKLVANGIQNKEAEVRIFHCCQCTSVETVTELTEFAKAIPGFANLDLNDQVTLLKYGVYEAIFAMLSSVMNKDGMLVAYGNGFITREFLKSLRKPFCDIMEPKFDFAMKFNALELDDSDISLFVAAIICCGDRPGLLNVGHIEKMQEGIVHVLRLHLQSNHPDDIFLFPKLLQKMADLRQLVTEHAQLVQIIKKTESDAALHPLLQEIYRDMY
# Summary of the method: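 Reporter transcripts from GAL4-UAS units in transfected HepG2 were quantified 24 h after dosing. Detection used reverse transcription, PCR, fluorescent primer extension and capillary electrophoresis, with DMSO as baseline.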
# [7] = target: human Peroxisome Proliferator-activated Receptor delta (PPARd), PPARD (gene 5467) (UniProt Q03181); assay: ATG_PPARd_TRANS: Attagene TRANS-FACTORIAL HepG2 Assay for human Peroxisome Proliferator-activated Receptor delta (PPARd) (AID 2283002; active means hit-call score of the fitted dose curve at least 0.9, where 1 is the maximum)
# Sequence of human Peroxisome Proliferator-activated Receptor delta (PPARd), PPARD (gene 5467) (Q03181 whole entry, looked up): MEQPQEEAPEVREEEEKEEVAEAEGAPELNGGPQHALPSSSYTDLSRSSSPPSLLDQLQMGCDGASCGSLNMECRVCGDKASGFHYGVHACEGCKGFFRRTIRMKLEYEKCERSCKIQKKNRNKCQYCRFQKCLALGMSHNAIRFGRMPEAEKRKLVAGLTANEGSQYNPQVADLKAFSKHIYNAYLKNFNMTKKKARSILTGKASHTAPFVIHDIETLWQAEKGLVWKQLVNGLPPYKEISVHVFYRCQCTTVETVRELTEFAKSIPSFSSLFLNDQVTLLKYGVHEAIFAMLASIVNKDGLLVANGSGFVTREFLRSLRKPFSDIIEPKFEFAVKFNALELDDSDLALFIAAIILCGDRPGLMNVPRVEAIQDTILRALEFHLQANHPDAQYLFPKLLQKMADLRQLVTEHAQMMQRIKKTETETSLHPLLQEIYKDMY
# Summary of the method: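 Cell-based TRANS reporter: HepG2, transient MRTU transfection, 24 h exposure. Readout = reporter mRNA (RT-PCR/CE, 6-FAM). Gain-of-signal fit vs DMSO control.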
# [8] = target: Retinoic acid receptor alpha (Homo sapiens) (UniProt P10276); assay: ATG_RARa_TRANS: Attagene TRANS-FACTORIAL HepG2 Assay for human Retinoic Acid Receptor alpha (RARa) (AID 2283005; active means hit-call score of the fitted dose curve at least 0.9, where 1 is the maximum)
# Sequence of Retinoic acid receptor alpha (Homo sapiens) (P10276 whole entry, looked up, the tested form may be a part): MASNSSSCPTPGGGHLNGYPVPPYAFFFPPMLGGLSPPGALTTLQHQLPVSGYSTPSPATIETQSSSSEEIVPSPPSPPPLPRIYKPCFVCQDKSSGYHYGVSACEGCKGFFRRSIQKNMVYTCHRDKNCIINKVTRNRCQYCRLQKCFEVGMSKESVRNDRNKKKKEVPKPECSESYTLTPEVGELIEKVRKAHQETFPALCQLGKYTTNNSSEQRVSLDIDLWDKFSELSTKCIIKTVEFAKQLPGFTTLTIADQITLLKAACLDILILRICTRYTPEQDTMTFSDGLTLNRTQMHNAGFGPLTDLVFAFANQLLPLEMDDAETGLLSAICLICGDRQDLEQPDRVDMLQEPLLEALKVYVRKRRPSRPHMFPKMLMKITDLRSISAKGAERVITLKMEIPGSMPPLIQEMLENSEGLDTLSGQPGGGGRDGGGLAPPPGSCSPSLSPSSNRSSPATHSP
# Summary of the method: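 Reporter transcripts, measured by RT-PCR with fluorescent labeling and capillary electrophoresis after 24 h dosing, reflect activity of an exogenous human RARa–GAL4 fusion in transiently transfected HepG2. Fitted for increase relative to DMSO.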
# [9] = target: human RAR-related Orphan Receptor beta (RORb), RORB (gene 6096) (UniProt Q92753); assay: ATG_RORb_TRANS: Attagene TRANS-FACTORIAL HepG2 Assay for human RAR-related Orphan Receptor beta (RORb) (AID 2283010; active means hit-call score of the fitted dose curve at least 0.9, where 1 is the maximum)
# Sequence of human RAR-related Orphan Receptor beta (RORb), RORB (gene 6096) (Q92753 whole entry, looked up, the tested form may be a part): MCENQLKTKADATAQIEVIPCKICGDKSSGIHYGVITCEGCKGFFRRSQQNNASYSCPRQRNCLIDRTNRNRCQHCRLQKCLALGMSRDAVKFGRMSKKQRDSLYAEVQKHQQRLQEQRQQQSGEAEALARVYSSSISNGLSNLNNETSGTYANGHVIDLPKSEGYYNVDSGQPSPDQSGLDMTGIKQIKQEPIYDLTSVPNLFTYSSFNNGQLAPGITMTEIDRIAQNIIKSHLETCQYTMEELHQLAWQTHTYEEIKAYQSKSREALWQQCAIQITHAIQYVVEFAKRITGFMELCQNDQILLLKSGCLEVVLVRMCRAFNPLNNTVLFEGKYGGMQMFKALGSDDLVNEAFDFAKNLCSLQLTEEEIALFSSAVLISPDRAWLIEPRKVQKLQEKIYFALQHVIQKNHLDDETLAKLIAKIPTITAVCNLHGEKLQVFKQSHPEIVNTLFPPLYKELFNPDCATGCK
# Summary of the method: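 In this TRANS-format test, human HepG2 cells express chimeric NR-Gal4 fusion proteins driving GAL4-UAS reporters. After 24 h dosing, reporter transcripts are measured by fluorescent RT-PCR/capillary electrophoresis, with DMSO as negative control.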
# [10] = target: Peroxisome proliferator-activated receptor gamma (Homo sapiens) (UniProt P37231); assay: ATG_PPARg_TRANS: Attagene TRANS-FACTORIAL HepG2 Assay for human Peroxisome Proliferator-activated Receptor-gamma (PPARg) (AID 2283007; active means hit-call score of the fitted dose curve at least 0.9, where 1 is the maximum)
# Sequence of Peroxisome proliferator-activated receptor gamma (Homo sapiens) (P37231 whole entry, looked up, the tested form may be a part): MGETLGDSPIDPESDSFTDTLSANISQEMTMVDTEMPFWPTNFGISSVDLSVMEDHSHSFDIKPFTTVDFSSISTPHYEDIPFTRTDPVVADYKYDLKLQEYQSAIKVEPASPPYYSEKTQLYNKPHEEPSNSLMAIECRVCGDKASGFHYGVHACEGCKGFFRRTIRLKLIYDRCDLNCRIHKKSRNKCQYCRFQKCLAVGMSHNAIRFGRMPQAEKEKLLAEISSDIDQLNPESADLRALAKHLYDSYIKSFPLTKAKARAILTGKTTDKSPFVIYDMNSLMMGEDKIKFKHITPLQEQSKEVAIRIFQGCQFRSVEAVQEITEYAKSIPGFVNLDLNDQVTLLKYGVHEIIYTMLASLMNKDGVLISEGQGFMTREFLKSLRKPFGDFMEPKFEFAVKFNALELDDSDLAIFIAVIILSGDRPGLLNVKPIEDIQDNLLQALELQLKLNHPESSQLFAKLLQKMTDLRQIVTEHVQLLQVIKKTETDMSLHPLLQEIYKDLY
# Summary of the method: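 HepG2 cells are transiently transfected with GAL4-UAS reporter units driven by chimeric NR-Gal4 fusions and dosed for 24 h. Reporter mRNA is quantified by RT-PCR, 6-FAM labelling, HpaI digestion and capillary electrophoresis. Induction is scored against DMSO.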
# [11] = target: Nuclear receptor subfamily 1 group I member 2 (Homo sapiens) (UniProt O75469); assay: ATG_PXR_TRANS: Attagene TRANS-FACTORIAL HepG2 Assay for human Pregnane X Receptor (PXR) (AID 2283008; active means hit-call score of the fitted dose curve at least 0.9, where 1 is the maximum)
# Sequence of Nuclear receptor subfamily 1 group I member 2 (Homo sapiens) (O75469 whole entry, looked up, the tested form may be a part): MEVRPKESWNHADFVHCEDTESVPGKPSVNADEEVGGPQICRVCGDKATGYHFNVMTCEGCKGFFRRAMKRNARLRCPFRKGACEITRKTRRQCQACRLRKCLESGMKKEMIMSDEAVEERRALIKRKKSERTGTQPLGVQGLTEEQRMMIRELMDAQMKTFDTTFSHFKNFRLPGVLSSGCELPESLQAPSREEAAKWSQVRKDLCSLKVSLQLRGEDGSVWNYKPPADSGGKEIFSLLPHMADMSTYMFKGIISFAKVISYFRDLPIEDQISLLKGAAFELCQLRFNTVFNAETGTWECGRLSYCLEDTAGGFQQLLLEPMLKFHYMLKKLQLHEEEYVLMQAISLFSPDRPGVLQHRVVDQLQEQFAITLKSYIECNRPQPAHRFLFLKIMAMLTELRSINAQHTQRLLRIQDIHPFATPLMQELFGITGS
# Summary of the method: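 HepG2 cells transiently transfected with multiple reporter units, here a PXR-GAL4 chimera driving a GAL4-UAS reporter; 24 h compound exposure. Reporter mRNA measured by RT-PCR, FAM labelling and capillary electrophoresis; gain of signal fitted against DMSO baseline.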
# [12] = ATG_Oct_MLP_CIS: Attagene CIS-FACTORIAL HepG2 Assay for human Octamer-Binding Transcription Factor (Oct) (AID 2282993); details: HepG2 Attagene cis-factorial Oct reporter, mRNA; actives raise or lower the signal
# Summary of the method: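 HepG2, transient MRTU transfection, cis promoter elements; 24 h dosing; RT-PCR/CE fluorescence read-out of reporter mRNA; fit both directions vs DMSO.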
# [13] = target: human Retinoic Acid Receptor gamma (RARg), RARG (gene 5916) (UniProt P13631); assay: ATG_RARg_TRANS: Attagene TRANS-FACTORIAL HepG2 Assay for human Retinoic Acid Receptor gamma (RARg) (AID 2283009; active means hit-call score of the fitted dose curve at least 0.9, where 1 is the maximum)
# Sequence of human Retinoic Acid Receptor gamma (RARg), RARG (gene 5916) (P13631 whole entry, looked up, the tested form may be a part): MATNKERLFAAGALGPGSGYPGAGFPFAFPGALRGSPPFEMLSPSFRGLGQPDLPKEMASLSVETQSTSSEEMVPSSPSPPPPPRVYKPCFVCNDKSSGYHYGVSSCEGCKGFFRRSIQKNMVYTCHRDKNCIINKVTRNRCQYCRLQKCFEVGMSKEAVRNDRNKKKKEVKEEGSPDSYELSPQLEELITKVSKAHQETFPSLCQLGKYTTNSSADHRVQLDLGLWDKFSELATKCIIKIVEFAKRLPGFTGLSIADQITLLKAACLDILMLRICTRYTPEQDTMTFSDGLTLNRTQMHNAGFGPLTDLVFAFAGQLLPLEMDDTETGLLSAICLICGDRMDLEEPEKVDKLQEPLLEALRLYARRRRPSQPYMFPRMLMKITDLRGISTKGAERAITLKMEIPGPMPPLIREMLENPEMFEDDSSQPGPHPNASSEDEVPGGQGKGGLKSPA
# Summary of the method: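 HepG2, RARg-GAL4 TRANS system, 24 h exposure; reporter mRNA by RT-PCR + CE fluorescence; increase over DMSO.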
# [14] = BSK_3C_TissueFactor: BioMAP Diversity Plus: 3C Assay for Tissue Factor Biomarker Activity (AID 2282997); details: BioMAP 3C HUVEC, tissue factor biomarker readout; actives raise or lower the signal
# Summary of the method: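 Human vascular primary cells (umbilical vein endothelium) received test chemical; Tissue Factor was determined by ELISA at 24 h, and both gain and loss of signal versus DMSO were fitted.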
# [15] = BSK_3C_VCAM1: BioMAP Diversity Plus: 3C Assay for Vascular cell adhesion molecule 1 (VCAM1) Biomarker Activity (AID 2282999); details: BioMAP 3C HUVEC, VCAM1 ELISA, cytokine-stimulated; actives raise or lower the signal
# Summary of the method: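 Endothelial cells from human umbilical vein are treated with test chemical. At 24 h, VCAM-1 is measured by ELISA, and responses in either direction are fitted relative to DMSO.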
# [16] = BSK_4H_Eotaxin3: BioMAP Diversity Plus: 4H Assay for Eotaxin 3 Biomarker Activity (AID 2283000); details: primary human endothelial cells (HUVEC); actives raise or lower the signal;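 further: CCL26 protein level quantified by ELISA in parallel with SRB cytotoxicity check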
# Summary of the method: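 Readout is Eotaxin-3 (CCL26) level by ELISA in primary human umbilical vein endothelial cells harvested 24 h after chemical exposure; activity fitted in both directions against DMSO control.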
# [17] = read-out: Intercellular Adhesion Molecule 1 (ICAM1), ICAM1 (gene 3383); assay: BSK_3C_ICAM1: BioMAP Diversity Plus: 3C Assay for Intercellular Adhesion Molecule 1 (ICAM1) Biomarker Activity (AID 2283003); details: primary human endothelial cells (HUVEC); actives raise or lower the signal
# Summary of the method: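 Human vascular endothelial primary cells, 3C conditions, 24 h treatment. ICAM-1 by ELISA.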
# [18] = target: human Retinoic Acid Receptor beta (RARb), RARB (gene 5915) (UniProt P10826); assay: ATG_RARb_TRANS: Attagene TRANS-FACTORIAL HepG2 Assay for human Retinoic Acid Receptor beta (AID 2283004; active means hit-call score of the fitted dose curve at least 0.9, where 1 is the maximum)
# Sequence of human Retinoic Acid Receptor beta (RARb), RARB (gene 5915) (P10826 whole entry, looked up, the tested form may be a part): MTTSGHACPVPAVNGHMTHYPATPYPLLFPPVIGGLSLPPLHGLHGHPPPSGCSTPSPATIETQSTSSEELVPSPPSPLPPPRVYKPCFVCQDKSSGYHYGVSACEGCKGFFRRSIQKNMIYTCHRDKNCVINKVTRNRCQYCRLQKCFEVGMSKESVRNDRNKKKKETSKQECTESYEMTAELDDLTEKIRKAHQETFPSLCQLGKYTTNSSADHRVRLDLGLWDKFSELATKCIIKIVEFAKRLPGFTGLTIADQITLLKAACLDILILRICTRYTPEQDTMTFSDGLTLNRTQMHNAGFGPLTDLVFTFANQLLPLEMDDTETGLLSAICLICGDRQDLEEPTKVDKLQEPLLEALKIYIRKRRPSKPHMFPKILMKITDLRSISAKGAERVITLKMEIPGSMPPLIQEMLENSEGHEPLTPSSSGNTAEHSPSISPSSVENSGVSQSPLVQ
# Summary of the method: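 Readout is reporter mRNA induction: RNA reverse-transcribed, PCR-amplified, FAM-labelled, HpaI-cut and resolved by capillary electrophoresis. Transiently transfected HepG2 cells carrying exogenous NR–Gal4 chimeras were dosed for 24 h; activity fitted upward relative to DMSO.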
# [19] = BSK_3C_Proliferation: Cell Proliferation Assessment in the BioMAP Diversity Plus: 3C Assay (AID 2283006); details: primary human endothelial cells (HUVEC)
# Summary of the method: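 Proliferation of human vascular endothelial primary cells after 48 h dosing, quantified as SRB-stained protein at 560 nm relative to DMSO.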
compound,measurement,setting,value
C[Si](C)(C)O[Si](C)(C)C,outcome,[1],inactive
same,outcome,[2],inactive
same,outcome,[3],inactive
same,outcome,[4],inactive
same,outcome,[5],inactive
same,outcome,[6],inactive
same,outcome,[7],inactive
same,outcome,[8],inactive
same,outcome,[9],inactive
CCOC(=O)[C@@H](C)Oc1ccc(Oc2nc3ccc(Cl)cc3o2)cc1,outcome,[1],inactive
same,outcome,[2],inactive
same,outcome,[3],inactive
same,AC50,[4],39.9 µM (active)
same,outcome,[5],inactive
same,outcome,[6],inactive
same,outcome,[7],inactive
same,AC50,[10],39.2 µM (active)
same,outcome,[11],inactive
OC[C@H]1O[C@@H]2O[C@H]3[C@H](O)[C@@H](O)[C@@H](O[C@H]4[C@H](O)[C@@H](O)[C@@H](O[C@H]5[C@H](O)[C@@H](O)[C@@H](O[C@H]6[C@H](O)[C@@H](O)[C@@H](O[C@H]7[C@H](O)[C@@H](O)[C@@H](O[C@H]8[C@H](O)[C@@H](O)[C@@H](O[C@H]9[C@H](O)[C@@H](O)[C@@H](O[C@H]1[C@H](O)[C@H]2O)O[C@@H]9CO)O[C@@H]8CO)O[C@@H]7CO)O[C@@H]6CO)O[C@@H]5CO)O[C@@H]4CO)O[C@@H]3CO,outcome,[1],inactive
same,outcome,[2],inactive
same,outcome,[3],inactive
same,outcome,[4],inactive
same,outcome,[12],inactive
same,outcome,[10],inactive
same,outcome,[9],inactive
CN1C(=O)c2ccccc2C1=O,outcome,[1],inactive
same,outcome,[2],inactive
same,outcome,[3],inactive
same,outcome,[4],inactive
same,outcome,[5],inactive
same,outcome,[6],inactive
same,outcome,[7],inactive
same,outcome,[13],inactive
CS(=O)(=O)c1ccc(C2=C(c3ccccc3)C(=O)OC2)cc1,outcome,[1],inactive
same,outcome,[2],inactive
same,outcome,[3],inactive
same,outcome,[4],inactive
same,outcome,[5],inactive
same,outcome,[14],inactive
same,outcome,[15],inactive
same,outcome,[16],inactive
same,outcome,[17],inactive
same,outcome,[18],inactive
same,outcome,[19],inactive
same,outcome,[10],inactive
same,outcome,[11],inactive
